Screening results (PubChem BioAssay)
The full list was thinned out, with hits kept by preference.
YB-1 expression = YB-1 expression inhibition; U2OS, qRT-PCR YB-1 vs CDIP delta delta Cp, 16 h; active compounds read high; zero = DMSO, each unit about twofold; delta delta Cp (YB-1 minus CDIP) (no concentration beside the values); 30,000 compounds, 0.37% hits;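 active = delta delta Cp rounded down to an integer at or above 3, about 3 SD of DMSO wells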;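 note: higher means less YB-1 transcript or more CDIP transcript relative to DMSO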
NOMO-1 viab = STK33 inhibitor candidate reducing NOMO-1 cell viability; inhibition, % (concentration not given with the values); NOMO-1 AML viability, CellTiter-Glo luminescence, 72 h; AID 2330; 37,000 compounds, 7.5% hits; in the data active = inhibition above about 80%; inconclusive = no clear call, values can overlap the other calls
PD-1 reverse act = reversal of PD-1 mediated T-cell inhibition. 29,000 tested, under 10 active. activation, % (concentration not given with the values). primary human CD4 T cells, PD-L1 beads, CellTiter-Glo 96 h; call rule not given here
U2OS ROS induce = raises reactive oxygen species in U2OS cancer cells. U2OS ROS induction, H2DCF-DA fluorescence. ROS induction (% of piperlongumine), % at 10 µM. 46,000 compounds, 2% hits. AID 624156; in the data active = ROS induction above about 79%, passing the limit was not always enough; inconclusive = no clear call, values can overlap the other calls
Each line names hits and unclear results; the compound was inactive in the other large screens.

CNC[C@@H]1Oc2ccc(NC(=O)CCN3CCOCC3)cc2CC(=O)N([C@H](C)CO)C[C@H]1C	YB-1 expression 9.5
C[C@H]1CN([C@@H](C)CO)C(=O)Cc2cc(NC(=O)Nc3cccc4ccccc34)ccc2O[C@@H]1CN(C)CC1CCCCC1	NOMO-1 viab 136
C[C@H](CO)N1C[C@H](C)[C@@H](CN(C)Cc2ccc(-c3ccccc3)cc2)Oc2c(NS(=O)(=O)c3cccs3)cccc2C1=O	U2OS ROS induce 89
Cc1noc(C)c1NC(=O)Nc1ccc2c(c1)C(=O)N([C@H](C)CO)C[C@@H](C)[C@H](CN(C)C(=O)Nc1c(C)noc1C)O2	U2OS ROS induce 104.8 (no result: PD-1 reverse act)
C[C@@H]1CCCCO[C@H](CN(C)Cc2ccncc2)[C@@H](C)CN([C@H](C)CO)C(=O)c2cc(NC(=O)Nc3ccc(C(F)(F)F)cc3)ccc2O1	NOMO-1 viab inconclusive (no result: PD-1 reverse act)
Cc1ccc2cc3c(nc2c1)N(c1ccc(C(=O)NCc2ccco2)cc1)CC3	NOMO-1 viab 116
O=C(Cn1cnc2ccccc2c1=O)Nc1ccc(Br)cc1F	none (no result: YB-1 expression, PD-1 reverse act, U2OS ROS induce)
COc1ccc(S(=O)(=O)Nc2cccc3c2O[C@@H](CN(C)Cc2ccc(Cl)c(Cl)c2)[C@@H](C)CN([C@H](C)CO)C3=O)cc1	NOMO-1 viab 115
C[C@H]1CN([C@@H](C)CO)C(=O)Cc2cc(NC(=O)CCC(F)(F)F)ccc2O[C@@H]1CN(C)S(=O)(=O)c1ccc(F)cc1	none (no result: PD-1 reverse act)
C[C@@H]1CN([C@@H](C)CO)C(=O)c2cccc(NC(=O)NC3CCCCC3)c2O[C@@H]1CN(C)Cc1ccc(Cl)c(Cl)c1	NOMO-1 viab 100
C[C@H]1CN([C@@H](C)CO)C(=O)Cc2cc(NC(=O)Nc3ccc(F)cc3)ccc2O[C@@H]1CN(C)Cc1ccc(C(=O)Nc2ccccc2N)cc1	none
COc1ccc(NC(=O)Nc2cccc3c2O[C@@H](CN(C)Cc2ccc(C(=O)O)cc2)[C@H](C)CN([C@@H](C)CO)C3=O)cc1	none
CCOc1ccc(NC(=O)c2c(NC(=O)c3ccco3)sc3c2CCCCC3)cc1	NOMO-1 viab 110.0 (no result: YB-1 expression, PD-1 reverse act, U2OS ROS induce)
C[C@H](CO)N1C[C@H](C)[C@H](CN(C)Cc2ccc(-c3ccccc3)cc2)Oc2ccc(NS(=O)(=O)c3ccc(F)cc3)cc2C1=O	none (no result: PD-1 reverse act)
C[C@@H]1CCCCO[C@H](CN(C)Cc2ccc(C(F)(F)F)cc2)[C@@H](C)CN([C@H](C)CO)C(=O)c2cc(NS(=O)(=O)c3ccc(Cl)cc3)ccc2O1	NOMO-1 viab 82 (no result: PD-1 reverse act)
C[C@H](CO)N1C[C@H](C)[C@@H](CN(C)Cc2ccc(-c3ccccc3)cc2)Oc2c(NC(=O)C3CC3)cccc2C1=O	NOMO-1 viab 89, U2OS ROS induce 173 (no result: PD-1 reverse act)
O=[N+]([O-])c1ccc(NCCNC(=S)Nc2ccc(Cl)cc2)nc1	none (no result: YB-1 expression)
Cc1cc(=O)oc2cc(OC(C)C(=O)NCC3CCCO3)ccc12 (configuration not stated)	none (no result: YB-1 expression)
C[C@@H]1CN([C@H](C)CO)C(=O)c2cccc(N(C)C)c2O[C@H]1CN(C)Cc1ccc(Cl)c(Cl)c1	NOMO-1 viab 88.0 (no result: PD-1 reverse act)
CC(=O)Nc1ccc(S(=O)(=O)NCc2ccc3[nH]c4c(c3c2)CCCC4)cc1	none (no result: YB-1 expression)
COC(=O)CCCCCCC(=O)N/N=C/c1ccc(S(=O)(=O)O)o1	none (no result: NOMO-1 viab, PD-1 reverse act)
O=C(NCCN1CCCC1)c1cc(Sc2cccc(Cl)c2)nc2ccccc12	none (no result: YB-1 expression, NOMO-1 viab, PD-1 reverse act)
C[C@@H]1CN([C@H](C)CO)C(=O)Cc2cc(NC(=O)Nc3ccc(C(F)(F)F)cc3)ccc2O[C@@H]1CN(C)CC1CCCCC1	NOMO-1 viab inconclusive
COc1ccc(Cn2c(SCc3cccc(C(F)(F)F)c3)nc3ccncc32)cc1	none (no result: YB-1 expression, NOMO-1 viab, PD-1 reverse act)
Cc1cc(C)c2c(n1)sc1c(=O)n(Cc3ccccc3Cl)nnc12	U2OS ROS induce 81 (no result: YB-1 expression, NOMO-1 viab, PD-1 reverse act)
O=C(Cc1ccccc1)NN(c1ccccc1)c1ccccc1	none (no result: YB-1 expression, NOMO-1 viab, PD-1 reverse act)
COc1ccc(-c2cnc3c(c2)C(=O)N([C@H](C)CO)C[C@H](C)[C@H](CN(C)Cc2cccc(C(F)(F)F)c2)O3)cc1	U2OS ROS induce 110.4 (no result: NOMO-1 viab, PD-1 reverse act)
C[C@H]1CN([C@@H](C)CO)C(=O)Cc2cc(NC(=O)CCN3CCOCC3)ccc2O[C@@H]1CN(C)Cc1ccc(Cl)c(Cl)c1	U2OS ROS induce 90
C[C@H]1CN([C@@H](C)CO)C(=O)Cc2cc(NC(=O)Nc3ccc(C(F)(F)F)cc3)ccc2O[C@H]1CN(C)C(=O)Nc1ccc2c(c1)OCO2	none
COc1ccc(S(=O)(=O)Nc2ccc3c(c2)C(=O)N([C@H](C)CO)C[C@H](C)[C@H](CN(C)Cc2ccc(Oc4ccccc4)cc2)O3)cc1	none
C=CCC1OC(=O)CCNC(=O)C(C)N(C)C(=O)C(C(C)C)N(C)C(=O)C(C(C)CC)NC(=O)C2CCCN2C1=O (configuration not stated)	NOMO-1 viab 112.0
CC(C)(C)OC(=O)NC/C=N/NC(=O)CCCCCCC(=O)Nc1ccccc1O	none (no result: NOMO-1 viab, PD-1 reverse act)
C=C1C(=O)O[C@H]2C1[C@H](OC(=O)/C(=C/CO)COC(=O)/C(C)=C/CO)CC(=C)[C@@H]1CC(=O)[C@@H](C)[C@@H]12 (some centres not stated)	NOMO-1 viab 108, U2OS ROS induce 87
CN(Cc1ccccc1)S(=O)(=O)c1ccc2c(c1)SCC(=O)N2	none (no result: YB-1 expression, NOMO-1 viab, PD-1 reverse act)
N=c1oc2ccc3ccccc3c2cc1C(=O)Nc1ccccc1	NOMO-1 viab 114.6
CC(C)n1c(-c2ccccc2)nc2ccccc21	none
C[C@H](CO)N1C[C@H](C)[C@H](CN(C)Cc2ccccc2)Oc2c(NC(=O)Nc3ccc(F)cc3)cccc2C1=O	none
Nc1cc(N)nc(SCc2n[nH]c(=S)n2-c2ccccc2)n1	none (no result: YB-1 expression)
Cc1cc(C)c(S(=O)(=O)N(C)CC(=O)Nc2ccccc2F)c(C)c1	none (no result: YB-1 expression)
Cc1ccc(C(=O)Nc2cc3ccccc3oc2=O)cc1	NOMO-1 viab 138.7
COc1ccc(-c2c(C#N)c(SCC(=O)c3ccccc3)nc3c2C(=O)CC(C)(C)C3)cc1	U2OS ROS induce 138.3 (no result: YB-1 expression, NOMO-1 viab, PD-1 reverse act)
O=C(N/N=C/c1ccc([N+](=O)[O-])o1)c1ccc(O)cc1	NOMO-1 viab 140.3
CS(=O)(=O)Nc1ccc(C(=O)CC2(O)C(=O)Nc3ccc(Br)cc32)cc1 (configuration not stated)	none (no result: YB-1 expression)
COc1ccc(CN(C)C[C@H]2Oc3c(NC(=O)Nc4ccc(OC)cc4)cccc3C(=O)N([C@H](C)CO)C[C@H]2C)cc1	none
C=C1C(=O)O[C@@H]2[C@H]3C(=C)[C@@H](O[C@@H]4O[C@H](CO)[C@@H](O)[C@H](O)[C@H]4O)C[C@H]3C(=C)C[C@@H](O)[C@@H]12	none
Cc1ccc2c(C)c(C(=O)Nc3sc4c(c3C(=O)NCc3ccco3)CCC4)oc2c1	NOMO-1 viab 103 (no result: YB-1 expression, PD-1 reverse act, U2OS ROS induce)
O=C(Nc1nc2ccc(Cl)cc2s1)C1CN(C(c2ccccc2)c2ccccc2)C1	none (no result: YB-1 expression, NOMO-1 viab, PD-1 reverse act)
C[C@H]1CN([C@@H](C)CO)C(=O)c2cccc(NC(=O)C3CCCCC3)c2O[C@@H]1CN(C)Cc1ccc(Cl)c(Cl)c1	NOMO-1 viab 91
COc1ccc(C#Cc2cnc3c(c2)C(=O)N([C@H](C)CO)C[C@H](C)[C@H](CN(C)Cc2cccc(C(F)(F)F)c2)O3)cc1OC	none (no result: NOMO-1 viab, PD-1 reverse act)
COc1ccc(CN(C)C[C@@H]2Oc3c(NC(=O)Nc4ccc(F)cc4)cccc3C(=O)N([C@H](C)CO)C[C@H]2C)cc1	NOMO-1 viab 94.2
C=CCn1cnc2c(cnn2-c2ccc(F)cc2)c1=O	none (no result: YB-1 expression, NOMO-1 viab, PD-1 reverse act)
COc1ccc(S(=O)(=O)Nc2cccc3c2O[C@H](CN(C)Cc2ccc(Cl)c(Cl)c2)[C@H](C)CN([C@@H](C)CO)C3=O)cc1	U2OS ROS induce 84
